Our source for the growth inhibition values is PubChem BioAssay (NCI).

“And” between values parts separate entries of the source, which are not always exact repeats. Equal values may be shown once. Compounds without any hit were thinned out: in the full panel of roughly 79,000, 15% have a hit. Unmarked numbers belong to inactive results. The source made the active and inactive calls. Cut-off read from the data, not from the text of the source: active = growth inhibition above about 70%; inactive = the rest.

This experiment in a line: NCI Yeast Anticancer Drug Screen. Data for the cln2 rad14 strain (AID 165).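 Note: 0% = growth equal to vehicle treated cultures.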 The conditions noted are these: S. cerevisiae cln2 rad14 strain, active compounds read high; at 50.0 µM unless noted. As for the experimental part: Growth inhibition of yeast strains with defined genetic alterations is measured as a screen for potential anti-cancer activity. Selected strains with alterations in DNA damage repair or cell cycle control were exposed to compounds and growth inhibition was measured relative to vehicle treated controls. The strain used in this assay is cln2 rad14
Regarding `CCc1ccc(-c2cc(-c3ccc(CC)cc3)cc(-c3ccc(CC)cc3)c2)cc1`, the growth inhibition was 0.3%.

On to `Nc1c(I)cc(I)c(C(=O)O)c1I`, for which the growth inhibition was -14.8%.

For the compound `CC12CC(=O)OC1(C)C1CCC2C1` (stereo not given), the growth inhibition was -10.7%.

In the case of `O=[N+]([O-])c1ccc(S/N=C\c2ccccc2)c([N+](=O)[O-])c1`, the growth inhibition is 14.6%.

Turning to `COC(NC(=O)Nc1ccccc1C)(C(F)(F)F)C(F)(F)F`, the growth inhibition was 2.8%.

With `Nc1cc([N+](=O)[O-])ccc1C(=O)O`, the growth inhibition was -3.1%.

`O=c1c2cc(Cl)ccc2c2ccc(Cl)cc2c(=O)n1-c1ccc2c(c1)Cc1ccccc1-2`: the growth inhibition was -10.6%.

Take `COc1ccc(C2(OC)Oc3cc(OC)ccc3-c3nc4ccccc4nc32)cc1` (stereo not given): the growth inhibition is 11.6%.

For the compound `N#CCc1nc(-c2cc3ccc(O)cc3oc2=O)cs1`, the growth inhibition is 2.8%.

Consider `CC1=NN(C(=O)Cc2ccccc2)C(=O)/C1=C\C=C\c1ccccc1`, for which the growth inhibition is -9.2%.

Turning to `Cc1ccc(S(=O)(=O)N/N=C(/c2nc3ccc([N+](=O)[O-])cc3[nH]c2=O)C(O)c2ccc(C(O)/C(=N\NS(=O)(=O)c3ccc(C)cc3)c3nc4ccc([N+](=O)[O-])cc4[nH]c3=O)cc2)cc1` (stereo not given), the growth inhibition was 0.6%.

With `O=C(O)CCNCCC(=O)O`, the growth inhibition is -25.5%.

For `O=c1nc(NCc2ccco2)ccn1C1OC(CO)C(O)C1O` (stereo not given), the growth inhibition is 13.9%.

Regarding `[Cu+2].[NH-]CC(=O)NC(Cc1ccccc1)C(=O)O.[NH-]CC(=O)NC(Cc1ccccc1)C(=O)O` (stereo not given), the growth inhibition is 17.5%.

Turning to `OC(COc1cccc(C(F)(F)F)c1)CN1CCN(c2ccc(F)cc2)CC1` (stereo not given), the growth inhibition is 88.5% (active).

On to `NC(=S)N/N=C1\CCCc2ccccc21`, for which the growth inhibition was 41.9%.

Regarding `O=C1C2=C(C(=O)C3=C1C1CCC3C1)C1CCC2C1`, the growth inhibition was -15.2%.

Take `Cc1c2c(c(C)c3c1C(=O)c1cc4c(cc1C3=O)OCO4)OCO2`: the growth inhibition is -4.7%.

In the case of `CC(=Nc1cccc(Cl)c1)c1ccncc1`, the growth inhibition is -21.2%.

In the case of `COCCN(CCOC)C(=O)Nc1ccc(Cl)cc1`, the growth inhibition is 4.5%.

For `N#CCCC(C#N)(CCC#N)C(N)=O`, the growth inhibition was -49.6%.

In the case of `c1ccc2c(c1)/C(=N/c1nccs1)N/C2=N\c1nccs1`, the growth inhibition is -25.6%.

In the case of `CC1CC(NC(=S)N(C)C)CC(C)(C)C1` (stereo not given), the growth inhibition was -10.8%.

`Cn1cnc([N+](=O)[O-])c1Sc1nc2cc(Cl)c(F)cc2[nH]1`: the growth inhibition was 8.5%.

Take `CCOC(=O)C(C)NC(=O)C(C)NC(=O)C(C)NC(=O)C(C)NC(=O)C(C)NC(=O)OCc1ccccc1` (stereo not given): the growth inhibition was -0.35%.

Consider `NC(N)=NS(=O)(=O)c1ccc(N=NC2=C(O)C(c3ccccc3)N(c3ccccc3)C2=O)cc1` (stereo not given), for which the growth inhibition was 0.3%.

For the compound `O=C(O)c1ccc(/C=N/N=C2c3ccccc3-c3ccccc32)cc1`, the growth inhibition is 72.1% (active).

`CN(C)CC1(C)CC/C(=C\c2ccc3c(c2)OCO3)C1=O` (stereo not given): the growth inhibition is 51.9%.

Turning to `C=C(NC(=O)C(=C)NC(=O)c1csc(C2=NC3c4csc(n4)C4NC(=O)c5csc(n5)C(C(C)(O)C(C)O)NC(=O)C5CSC(=N5)/C(=C/C)NC(=O)C(C(C)O)NC(=O)c5csc(n5)C3(CC2)NC(=O)C(C)NC(=O)C(=C)NC(=O)C(C)NC(=O)C(C(C)CC)NC2C=Cc3c(C(C)O)cc(nc3C2O)C(=O)OC4C)n1)C(N)=O` (stereo not given), the growth inhibition is 29.5% and 23.2%.

With `CCOC(=O)C(C)NC(=O)NC12CC3CC(CC(F)(C3)C1)C2` (stereo not given), the growth inhibition is 6.35%.

`Cc1cc(C)c(C(=O)Cc2ccccc2)c(C)c1`: the growth inhibition was 12.4%.

Regarding `O=c1[nH]c(=O)n(C2CC(O)C(CO)O2)cc1C#Cc1c(F)c(F)c(F)c(F)c1F` (stereo not given), the growth inhibition was 11.8%.

On to `COC(C(=O)NN)c1ccccc1` (stereo not given), for which the growth inhibition was -43.5%.

Consider `CN(C)/C=N/n1c2ccccc2c2ccccc21`, for which the growth inhibition is -7.55%.

As for `COc1cc([C@@H]2c3cc4c(cc3[C@H](OC3OC5COC(c6ccco6)OC5C(O)C3O)C3COC(=O)[C@@H]32)OCO4)cc(OC)c1OC` (stereo not given in full), the growth inhibition is 17.9%.

Turning to `Cc1no[n+]([O-])c1/C=N/NS(=O)(=O)c1ccccc1`, the growth inhibition is -6.05%.

Regarding `O=S1(=O)C(c2ccccc2)=C1c1ccccc1`, the growth inhibition is 24.6%.

As to `CN(C)c1c2ccccc2c(NC=O)c2ccccc12`, the growth inhibition is 24.6%.

As to `CC(C)(Nc1ccccc1)C(=O)OC(C)(C)C(=O)Nc1ccccc1`, the growth inhibition was 2.05%.

As to `NCC1COC(c2ccccc2)(c2ccccc2)O1` (stereo not given), the growth inhibition was -32.5%.
